Source: PubChem BioAssay (NCATS)
Records with an inconclusive call do not appear. Entries that show only a call come without a potency. The source made the active and inactive calls. Calls come from the whole dose curve; as a rule, active = well fitted cell-killing curve with a large enough effect; inconclusive = small, poorly fitted or top-dose-only effect; inactive = flat fitted curve, though single readings scatter.

Experiment: HPAF-II Cancer Cell Toxicity qHTS against the NCATS CANVASS Library (AID 1347346); note: nearly all actives have a fitted effect of over 55% in size
Conditions: HPAF-II viability, CellTiter-Glo ATP luminescence, 72 h; series mostly up to 38.3 µM
From the text: Natural products and their derivatives continue to be wellsprings of nascent therapeutic potential. However, many laboratories have limited resources for biological evaluation, leaving their previously isolated or synthesized compounds largely or completely untested. To address this issue, the Canvass library of natural products was assembled (https://tripod.nih.gov/canvass), in collaboration with academic and industry researchers, for quantitative high-throughput screening (qHTS) across a diverse set of cell-based and biochemical assays. The pure (>85% purity by liquid chromatography/mass spectrometry [LC/MS]) Canvass library of 346 natural products were submitted by 45 academic laboratories and companies around the world. We collected pure natural products to circumvent deconvolution and structure elucidation due to time and resource limitations. The library was formatted into 1536-well plates and evaluated in 50 qHTS (in an 11-pnt concentration series) bioassays with broad scope of disease-relevant mechanisms. The resulting data set from 50 different assays was then systematically analyzed to identify overall trends and specific natural products with interesting biological activities. Reported herein are the results of each individual qHTS and their corresponding assay protocol. National Center for Advancing Translational Sciences (NCATS), Rockville, MD National Institute of Health (NIH), Bethesda, Maryland
Cancer Cell Toxicity protocol for cell lines COV-362, OV-KATE, OV-SAHO, UWB1.289, UWB1.289-WTBRCA1, HEK-293, HPAF-II, Panc-1005, SW1088, or U-118MG. 1.#In a 1536 well, white solid bottom tissue culture plates (Corning 7494), corresponding cells (COV-362, OV-KATE, OV-SAHO, UWB1.289, UWB1.289-WTBRCA1, HEK-293, HPAF-II, Panc-1005, SW1088, or U-118MG) were dispensed in each well at a final concentration of 1000 cells / well (6uL volume) using the Multidrop Combi (Thermo Fisher Scientific) dispenser. 2.#The plates were incubated for 4 hours at 37 degrees C/5% CO2/95% Rh. 3.#Compounds were pin transferred (~23nL volume) via Wako Pin-tool (Wako Automation, Richmond VA) equipped with a 1536 pin head. The assay plates were treated with compounds in an 11-pnt concentration series with a final concentration range of […] to 85uM. 4.#Bortezomib was used as a single dose control (0.5mM column 4, rows 1 - 32) at a final concentration of 1.9uM and as a 16pnt titration (1mM; 1:2 dilution; 16-points; n = 2; column 3, rows 1 - 32) with final concentration range of 0.1nM - 3.8uM. 5.#The assay plates were incubated for 72 hours at 37 degrees C/5% CO2/95% Rh. 6.#3uL CellTiter-Glo detection reagent was then added to the plates (columns 2 - 48, rows 1 - 32) and incubated at room temperature for additional 15min. 7.#Luminescence signal was acquired via the ViewLux plate reader (PerkinElmer) using a clear filter, 2 second exposure and 2x binning settings.
Potency is the fitted concentration of half-maximal effect.

SMILES | Potency
COc1ccc2c(c1)[nH]c1c(C)nccc12 | 27.3 µM (active)
CN1C(=O)[C@]23CC4C(C)(C)[C@@]5(C[C@@]41CN2CC[C@@]3(C)O)C(=O)Nc1c5ccc2c1OC=CC(C)(C)O2 (some centres undefined) | inactive
c1ccc2c3c([nH]c2c1)CNCC3 | inactive
CCCC[C@@H]1CC[C@H]2CCCC(CCC)N12 (some centres undefined) | inactive
COc1ccc(C23Oc4cc(OC)cc(OC)c4[C@](O)([C@H](c4ccccc4)C2C(=O)NCCCCNC(=O)c2ccccc2)[C@@H]3O)cc1 (some centres undefined) | inactive
CCC(=O)CCCCC[C@@H]1NC(=O)[C@H]2CCCCN2C(=O)[C@H]([C@@H](C)CC)NC(=O)[C@H](Cc2cn(OC)c3ccccc23)NC1=O | 0.841 µM (active)
C[C@@H]1CC[C@@H](c2ccoc2)N2C[C@@]3(CC[C@@H]12)CS[C@@]1(CC[C@H]2[C@H](C)CC[C@@H](c4ccoc4)N2[C@@H]1O)C3 | 2.98 µM (active)
COC(=O)C1=C2Nc3ccccc3[C@@]23CCN2CC(C(C)=O)C1C[C@H]23 (some centres undefined) | 9.43 µM (active)
CN(C)Cc1c[nH]c2ccccc12 | inactive
CC1=CC2CC[C@@H]3[C@@H](C)C[C@H](C)[C@@H](C1)N23 (some centres undefined) | inactive
CCCCC[C@@H]1OC(=O)[C@@H](C)N(C)C(=O)[C@H](CCCCC)OC(=O)C(C)N(C)C(=O)[C@H](CCCCC)OC(=O)[C@@H](C)N(C)C(=O)[C@H](CCCCC)OC(=O)C(C)N(C)C1=O (some centres undefined) | 6.68 µM (active)
CO[C@@H](/C=C/CC/C=C/C(=O)O)[C@@H](O)[C@H](C)[C@@H](O)/C(C)=C/[C@H](C)C(=O)CCCC1CC(=O)NC(=O)C1 | inactive
CNCCc1ccc(O)cc1 | inactive
CCN1C[C@]2(C)CC[C@@H](O)[C@]34C1[C@H](C[C@H]23)C12CCC(CC14)[C@](O)(CO)[C@H]2O (some centres undefined) | inactive
CC1=CC(=O)C2=C(C)C[C@H](O)[C@@H]3[C@H](OC(=O)[C@@H]3C)[C@@H]12 | inactive
CC(=O)N[C@H]1CCN2CCC[C@H]12 | inactive
CNCCc1ccccc1 | inactive
CC[C@@H]1CN2CC[C@@]3(O)C(=Nc4cccc(OC)c43)[C@@H]2C[C@@H]1/C(=C\OC)C(=O)OC | inactive
C/C=C1/CN2CC[C@]34C(=Nc5ccccc53)[C@@H]2C[C@@H]1[C@H]4C(=O)OC | inactive
CO[C@H](c1ccccc1)[C@H]1NC(=O)C(C)NC(=O)C(C[C@@H](C)CO)N(C)C(=O)[C@@H](C(O)c2cn(C(C)(C)C3CO3)c3ccccc23)NC(=O)C(C(C)C=C(C)C)NC(=O)C(CC(C)C)N(C)C(=O)C(C(C)C)NC1=O (some centres undefined) | inactive
CCN1C[C@]2(C)CC[C@H](O)[C@]34C1C(C[C@H]23)[C@@]12CC[C@H](CC14)[C@](O)(COC(=O)c1ccc(OC)c(OC)c1)[C@H]2O (some centres undefined) | inactive
O=C(c1ccccc1O)c1[nH]c(Cl)c(Cl)c1-n1c(C(=O)c2ccccc2O)cc(Cl)c1Cl | 1.33 µM (active)
CNCCc1c[nH]c2ccccc12 | inactive
C[C@]12CC(O)C3[C@@H](CCC4C[C@@H](O)CC[C@@]43CO)[C@@]1(O)CCC2C1=CC(=O)OC1 (some centres undefined) | inactive
CC[N@@+]1([O-])C[C@]2(C)CC[C@@H](O)[C@@]34C5C[C@H]6CC[C@@]5(C(C[C@H]23)C41)[C@H](O)[C@@]6(O)CO (some centres undefined) | inactive
CC=C1CN(C=O)[C@H]2C[C@@H]1[C@@H](C(=O)OC)[C@@]13CCOC21Nc1ccccc13 (some centres undefined) | inactive
CCC[C@H]1CC[C@H]2[C@H](C)CCC[C@H]2N1 | inactive
CO[C@@H](/C=C/CC/C=C/C(=O)O)[C@@H](O)[C@H](C)/C=C(\C)[C@@H](O)[C@H](C)C(=O)CCCC1CC(=O)NC(=O)C1 | inactive
NCCc1ccccc1 | inactive
